Reference: paper PMC4336329 (PLoS ONE, 2015)
Hit rate of the full screen: of about 310,000 compounds, about 2,200 (0.71%) showed an effect of 50% or more. Effects have a minus sign here. For the sample, strong results were picked, then their nearest neighbours and some compounds at random.

Each compound was assayed against human ether-à-go-go-related gene (hERG) potassium channel (human, UniProt Q12809) (assay: primary screen, population patch clamp on CHO cells stably expressing hERG; higher = less effect of the substance).
human ether-à-go-go-related gene (hERG) potassium channel, sequence (Q12809 whole entry, looked up): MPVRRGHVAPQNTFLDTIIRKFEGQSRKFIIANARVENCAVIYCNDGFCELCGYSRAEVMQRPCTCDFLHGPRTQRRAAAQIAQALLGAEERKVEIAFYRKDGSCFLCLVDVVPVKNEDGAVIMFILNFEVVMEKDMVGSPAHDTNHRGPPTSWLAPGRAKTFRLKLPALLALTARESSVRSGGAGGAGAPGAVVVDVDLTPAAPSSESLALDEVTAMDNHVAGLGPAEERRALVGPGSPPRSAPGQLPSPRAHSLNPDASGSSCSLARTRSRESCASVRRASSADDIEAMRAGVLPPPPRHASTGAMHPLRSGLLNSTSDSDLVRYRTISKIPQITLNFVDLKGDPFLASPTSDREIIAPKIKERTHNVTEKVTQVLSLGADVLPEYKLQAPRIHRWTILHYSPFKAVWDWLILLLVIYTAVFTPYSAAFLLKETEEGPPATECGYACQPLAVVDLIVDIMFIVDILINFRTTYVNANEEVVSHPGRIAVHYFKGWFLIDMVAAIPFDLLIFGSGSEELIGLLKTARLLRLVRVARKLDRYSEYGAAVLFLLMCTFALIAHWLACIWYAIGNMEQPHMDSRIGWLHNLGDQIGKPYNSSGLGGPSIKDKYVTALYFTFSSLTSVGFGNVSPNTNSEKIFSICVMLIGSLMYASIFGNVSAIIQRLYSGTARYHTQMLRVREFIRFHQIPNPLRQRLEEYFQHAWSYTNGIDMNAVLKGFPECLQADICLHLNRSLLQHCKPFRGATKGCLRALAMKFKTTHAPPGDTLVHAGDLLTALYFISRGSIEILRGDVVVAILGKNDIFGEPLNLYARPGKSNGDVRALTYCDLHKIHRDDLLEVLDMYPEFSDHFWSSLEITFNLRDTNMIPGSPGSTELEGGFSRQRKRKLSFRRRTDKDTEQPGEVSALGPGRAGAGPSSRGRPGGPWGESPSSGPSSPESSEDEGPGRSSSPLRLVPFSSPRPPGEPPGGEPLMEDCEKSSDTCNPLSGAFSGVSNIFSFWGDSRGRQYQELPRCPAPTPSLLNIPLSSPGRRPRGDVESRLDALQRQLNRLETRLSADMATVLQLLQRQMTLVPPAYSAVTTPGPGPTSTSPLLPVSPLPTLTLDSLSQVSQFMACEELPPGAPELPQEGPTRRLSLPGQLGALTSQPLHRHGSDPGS

| Compound | hERG current change (%, negative = inhibition) at 1uM |
| --- | --- |
| Cn1c(CCN2CCCCC2)nc2cc([N+](=O)[O-])ccc21 | -54.8% |
| COc1ccccc1N1CCN(S(=O)(=O)c2c(C)sc3ncn(CC(=O)NCCN(C)C)c(=O)c23)CC1 | 10.8% |
| COc1cc(C)nc(N(C)S(=O)(=O)c2ccccc2Cl)n1 | 7.72% |
| CC(C)CCN(C(=S)Nc1cccc(C(F)(F)F)c1)C(C)c1ccccn1 (centres unmarked) | 10.7% |
| O=C(NCc1ccc2c(c1)OCO2)c1ccc(S(=O)(=O)C(F)F)cc1 | -0.408% |
| COc1ccc(CCn2c(=N)c(C(=O)NC3CCCC3)cc3c(=O)n4cccc(C)c4nc32)cc1 | -79.9% |
| C/C(=N\N=C(c1ccccc1)c1ccccc1)c1ccco1 | 5.46% |
| CN1CCN(c2ccc(S(=O)(=O)N3CCCCC3)cc2NC(=O)Cc2c(F)cccc2Cl)CC1 | -7.39% |
| N#Cc1c2c(c(Nc3ccccc3)n3c1nc1ccccc13)CCC2 | 10.4% |
| O=C(O)/C=C/c1ccc2c(c1)OCCO2 | 6.97% |
| CC(Sc1nc2ccccc2n1C)C(=O)Nc1ccc(N2CCOCC2)cc1 (centres unmarked) | 6.2% |
| COc1ccc(NC(=O)c2cc([N+](=O)[O-])ccc2NC(=O)CNC2CCCCC2C)c(OC)c1 (centres unmarked) | -78.8% |
| CCCn1c(=N)n(CC(O)COc2ccc(C)cc2)c2ccccc21.Cl (centres unmarked) | -68% |
| CCCn1c(N)c(N(CCOC)C(=O)c2ccc(F)cc2)c(=O)[nH]c1=O | 12.9% |
| Cc1cccc(NC(=O)CN2CCN(C(=O)c3cncn3-c3ccc(F)cc3)CC2)c1C | -22.2% |
| COc1ccccc1/C=C/CN1CCC(Oc2cc(C(=O)NC3CC3)ccc2OC)CC1 | -78.3% |
| CCOC(=O)CNc1c(-c2ccc(OC)cc2)nc2ccc(Cl)cn12 | -68.4% |
| N=c1c(C(=O)NCC2CCCO2)cc2c(=O)n3ccccc3nc2n1Cc1cccnc1 (centres unmarked) | -34.7% |
| O=S(=O)(NCC(c1cccnc1)N1CCN(Cc2ccccc2)CC1)c1ccc(F)cc1 (centres unmarked) | -42.6% |
| N#Cc1ncc(-c2ccc3c(c2)OCCOCCOCCOCCO3)nc1C#N | -63.6% |
| O=C(N/C(=C\c1cccs1)C(=O)N1CCOCC1)c1ccco1 | -2.36% |
| CC(=O)c1ccc(-c2ccc(C(=O)NC3CCCCCC3)o2)cc1 | 29.5% |
| C(=C\c1ccccc1)/CSc1nnc(-c2ccccc2)n1Cc1ccco1 | -45.4% |
| CC[n+]1ccc(C(=O)NCc2ccccc2)cc1.[Cl-] | 12.3% |

| Compound | hERG current change (%, negative = inhibition) at 1uM |
| --- | --- |
| N#CC(C#N)=Cc1ccc(N2CCCC2)cc1 | 5.75% |
| Cc1ccc(C(=O)C[n+]2cccc3ccccc32)cc1.[Br-] | 7.24% |
| C/C(=N\NC(=O)c1cccc(Br)c1)c1cccc(NC(=O)c2ccc(C)o2)c1 | 2.01% |
| COc1ccc(OCc2nnc(SCc3ccc(C(=O)O)cc3)o2)cc1 | 16.6% |
| CCN(Cc1ccncc1)C(=O)c1cc(COc2ccc(C)c(C)c2)on1 | -5.56% |
| CCCCN1C2CCCC1CC(NC(=O)c1cccc(OC)c1)C2 (centres unmarked) | -2.96% |
| COc1ccc(C(OCC(O)CN(C)C2CCCCC2)c2ccc(OC)cc2)cc1 (centres unmarked) | -29.3% |
| O=C(Nc1c(-c2ccc(F)cc2)nc2ccccn12)c1ccc(F)cc1 | -4.64% |
| COc1ccc(-c2[nH]ncc2CN2CCCC(C(=O)c3cccc(OC)c3)C2)cc1 (centres unmarked) | -29.5% |
| O=C(Nc1ccccc1C(=O)N1CCCCCC1)c1ccccc1Cl | 13.6% |
| O=C(CN1CCN(c2ccc([N+](=O)[O-])cc2)CC1)Nc1ccccn1 | -75.8% |
| Cc1ccc(S(=O)(=O)c2cc3c(=O)n4cccc(C)c4nc3n(Cc3ccncc3)c2=N)cc1 | 9.03% |
| COc1ccc(C(=O)NC2CC3CCCC(C2)N3CC(C)C)cc1 (centres unmarked) | -13.5% |
| CN1CCN(c2ccc([N+](=O)[O-])cc2NC(=O)c2ccccc2Cl)CC1 | -75.6% |
| Cc1cccc(N2CCN(C(=O)c3ccc4nc(N5CCCCC5)sc4c3)CC2)c1C | 8.76% |
| COc1cccc(C(=O)CN2CCN(S(=O)(=O)c3cccc([N+](=O)[O-])c3)CC2)c1 | 6.87% |
| O=C(c1cccc(Cl)c1)N1CCC(c2nc3ccccc3[nH]2)CC1 | -0.145% |
| CCCN1CCC(=O)N([C@H](CSc2ccccc2)CC(C)C)CC1 | -31.8% |
| Cc1cc(=S)[nH]c2c(C)cccc12 | 15.9% |
| COc1ccc(-n2c(-c3ccc(Cl)cc3)c[n+]3c2CCCCC3)cc1.[Br-] | 8.19% |
| CCOC(=O)c1c(NC(=O)Nc2ccc(C)cc2)sc2c1CCN(C)C2 | 9.62% |
| COc1ccc(/C=N/NC(=O)c2ccc(F)cc2)cc1CN1CCc2cc(OC)c(OC)cc2C1C (centres unmarked) | -99.1% |
| O=c1c2ccccc2c(/C=N/c2nnc(Cc3ccccc3)s2)c(O)n1-c1ccc(Cl)cn1 | 11.3% |
